# dFosB act = activators of delta FosB homodimer, primary screen, biochemical, fluorescence polarization, TAMRA-CDK5 oligo, single point; Protein FosB (Mus musculus), P13346; hit rate 0.99% among 340,000; activation, % at 25 µM; purified delta FosB; percent of positive-control signal above neutral wells;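 active = mean activation above about 17%, with every replicate also reaching it, limit read from the data, passing the limit was not always enough; inconclusive = only one of the two conditions met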
# Target sequence (P13346 whole entry, looked up): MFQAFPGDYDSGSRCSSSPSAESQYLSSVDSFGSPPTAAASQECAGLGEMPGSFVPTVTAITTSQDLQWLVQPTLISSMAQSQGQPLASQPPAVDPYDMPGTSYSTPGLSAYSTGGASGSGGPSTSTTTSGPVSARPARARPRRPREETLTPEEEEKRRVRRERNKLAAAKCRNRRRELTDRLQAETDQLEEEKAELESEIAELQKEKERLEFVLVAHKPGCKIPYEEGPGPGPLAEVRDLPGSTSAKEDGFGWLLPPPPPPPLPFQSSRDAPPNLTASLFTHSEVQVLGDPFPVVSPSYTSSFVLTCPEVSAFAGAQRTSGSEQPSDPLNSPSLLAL
# EBNA-1 inh = EBNA-1 DNA-binding inhibitors, primary screen, biochemical, fluorescence polarization; inhibition, % at 14.8 µM; hit rate 0.34% among 300,000; AID 1950, 2009; in the data active = inhibition above about 28%
# ZTA DNA inh = blocks Epstein-Barr virus ZTA, an EBNA-1 counter-screen; P03206; ZTA-DNA binding, fluorescence polarization; inhibition, % at 11 µM; hit rate 0.15% among 320,000; in the data active = inhibition above about 33%
# Target sequence (P03206 whole entry, looked up): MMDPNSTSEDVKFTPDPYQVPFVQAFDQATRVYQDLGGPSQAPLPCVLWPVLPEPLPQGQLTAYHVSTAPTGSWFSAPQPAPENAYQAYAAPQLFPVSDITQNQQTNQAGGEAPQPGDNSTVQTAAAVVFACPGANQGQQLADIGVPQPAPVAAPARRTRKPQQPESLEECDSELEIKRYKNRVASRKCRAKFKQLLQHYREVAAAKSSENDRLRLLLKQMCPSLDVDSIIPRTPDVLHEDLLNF
# Rpn11 block = Rpn11 (PSMD14) deubiquitinase inhibitors, primary screen, biochemical, fluorescence polarization, uHTS; 26S proteasome non-ATPase regulatory subunit 14 (Homo sapiens), O00487; human 26S proteasome, Ub4-pepOG fluorescence polarization; 20S core pre-blocked with epoxomicin; inhibition, % at 20 µM; hit rate 0.59% among 360,000;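 active = inhibition at 20 µM, scaled to each plate's controls, above about 33%, limit read from the data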
# TPT1 inhibitor = Candida albicans TPT1 enzyme inhibitors, primary screen, biochemical, fluorescence polarization; inhibition, % at 5 µM; tRNA 2'-phosphotransferase TPT1 (Candida albicans SC5314); hit rate 0.81% among 300,000; AID 1962, 2009; recombinant caTPT1, FP RNA substrate dephosphorylation;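 active = inhibition above the mean of all tested compounds plus 3 SD, set per screening campaign, cut at about 24% in these data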;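 also: plate controls were DMSO alone for no effect and ferristatin control at 100 nM for full effect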
# GRIN3A LBD mod = binders of NR3A ligand-binding domain, primary screen, biophysical, differential scanning fluorimetry, uHTS. Glutamate receptor ionotropic, NMDA 3A (GRIN3A) ligand-binding domain. NR3A LBD differential scanning fluorimetry, Tm shift; 0% = protein alone, 100% = glycine-bound protein. Tm shift relative to glycine control, % at 25 µM. hit rate 2.5% among 340,000;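 active = melting temperature shift of at least 10% of the positive control shift, at one fixed dose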
# The depositor's hits bear a star; ? = inconclusive; . = no result given. The list is not random: actives were taken first. Their share in the collection is about 4.5%.
SMILES,dFosB act,EBNA-1 inh,ZTA DNA inh,Rpn11 block,TPT1 inhibitor,GRIN3A LBD mod
O=C(NCC1CCCO1)C1CCN(C(=O)c2ccc(Br)cc2)CC1 (stereo not given),0,-2,-7,5,-1,14*
C(C#CCCCCCCCCC[n+]1ccccc1)#CCCCCCCCCC[n+]1ccccc1,49*,-3,-1,-26,-4,-21
O=C(NCCCN1CCOCC1)c1ccc(Sc2cccc(Cl)c2)c([N+](=O)[O-])c1,0,5,-9,-2,-1,19*
Cc1cccc2c3c([nH]c12)CCNC3,-8,-7,5,-2,-2,-2
CCOC(=O)c1ccc(Nc2ccc(-c3ccc(OC)c(OC)c3)nn2)cc1,-19,4,17,0,-3,26*
Cc1ccccc1C(=O)Nc1ccc(-c2nc3ccc(C(=O)c4ccccc4)cc3[nH]2)cc1,8,11,9,-4,0,17*
C=CCNC(=S)N1CCC(Cc2ccccc2)CC1,-18,.,.,1,.,-1
CC1(C(=O)NS(=O)(=O)C2CC2)CCCN(C(=O)c2ccccc2OC(F)(F)F)C1 (stereo not given),.,.,.,-4,.,.
CCOc1ccc(S(=O)(=O)NC(C)C(=O)NCc2cccnc2)cc1 (stereo not given),-4,4,-1,1,-5,-1
O=C(Nc1ccccc1C(=O)N1CCCCCC1)c1ccccc1,-8,-1,5,11,2,0
O=c1c(-c2c(O)cc(O)c3c(=O)cc(-c4ccc(O)cc4)oc23)c(-c2ccc(O)cc2)oc2cc(O)cc(O)c12,-22,10,9,-4,4,27*
C(=N\Nc1ncnc2ccccc12)/c1ccccc1,-16,-2,-7,1,-1,-45
Cc1nnc2c3ccccc3c(-c3ccc(O)cc3)nn12,-11,-5,7,-7,3,0
Nc1nonc1-n1nnc(C(=O)N/N=C/c2ccco2)c1-c1ccccc1,-12,7,6,3,-4,-1
CC(C)(C)N1C(=O)c2ccc(C(=O)Nc3ccc(-c4nc5ccccc5[nH]4)cc3)cc2C1=O,-2,5,-3,1,3,35*
O=C(CSc1nc(=O)n(CCCN2CCOCC2)c2c1CCCC2)Nc1ccc(Cl)cc1,-3,4,-2,-3,-2,1
O=C(O)c1cccc(-n2sc3ccccc3c2=O)c1,-3,.,22,-5,.,23*
O=C(CSc1n[nH]c(-c2cccnc2)n1)Nc1ccc([N+](=O)[O-])cc1,4,5,8,-2,-3,10*
CSc1ncccc1C(=O)Nc1ccc2c(c1)OCCO2,5,.,.,-7,.,0
COc1ccc(CN2C(=O)C(=O)N(CC(N)=O)C2=O)cc1,7,4,-2,3,0,0
O=C(N/N=C/c1c[nH]c2ccccc12)c1cccs1,.,-5,-8,-2,-2,23*
COCCNc1nnc(SC(C)C(=O)Nc2ccc(-c3nc4ccc(C)cc4s3)cc2)s1 (stereo not given),10,7,-4,30,5,10
N#C/C(=C\c1ccccc1[N+](=O)[O-])c1nc(C2CC2)cs1,-1,-1,-2,6,3,16*
O=C(CCC(=O)Nc1cccnc1)Nc1cccnc1,-2,5,6,0,1,-1
Cc1ccc(C(=O)CCC(=O)N2CCN(c3ccccc3O)CC2)cc1,-8,-17,-5,18,2,19*
SMILES,dFosB act,EBNA-1 inh,ZTA DNA inh,Rpn11 block,TPT1 inhibitor,GRIN3A LBD mod
COc1ccc(S(=O)(=O)NNC(=O)c2cc3cc4ccccc4nc3s2)cc1,-23,7,19,0,-8,29*
CCOc1ccccc1C(=O)Nc1cccc2cccnc12,-8,-4,-13,-1,1,-3
Cc1ccc(C(=O)N2CCN(c3ccc(NC(=O)c4ccc5c(c4)OCCO5)cc3)CC2)cc1,6,2,-2,5,-3,-12
CN1CCN(CCC(=O)Nc2ccc(F)c(F)c2)CC1,-3,-19,-7,4,2,0
C=CCn1c(O)c(N=Nc2ccccc2O)c2ccccc21,4,.,-2,.,.,15*
CC1CCN(S(=O)(=O)c2nnc(NC(=O)c3cccc(Cl)c3)s2)CC1,6,7,-7,5,-3,14*
COc1cccc(N=C(N)N)c1,4,0,-2,-6,-2,1
CN(C)S(=O)(=O)c1cccc(N=C2NN=C(c3ccccc3)CS2)c1,.,-11,-3,.,1,-1
COc1ccc(Cl)cc1C(=O)Nn1c(-c2cccs2)nc2ccccc2c1=O,-3,13,14,9,-1,-2
Cc1cc(C(=O)CSc2nc3ccccc3[nH]2)c(C)n1Cc1ccco1,2,10,7,5,4,13*
CSc1nsc(SCC(=O)N2CCN(c3ccccc3)CC2)n1,0,-10,14,1,-1,11*
O=[N+]([O-])c1ccc(/C=N/Nc2nc(N3CCOCC3)nc(N3CCOCC3)n2)cc1,4,3,-15,0,-6,.
O=c1nc(-c2ccccc2)c2ccccc2[nH]1,7,-4,-17,0,3,12*
Nc1[nH]c(=O)[nH]c(=O)c1N=Nc1cccc(Cl)c1,0,2,6,-9,-1,16*
O=C(CSc1nc(Nc2ccccc2)nc(N2CCOCC2)n1)Nc1cccc([N+](=O)[O-])c1,0,-4,-1,3,1,17*
Cc1cccc(/C=N/NC(=O)c2cc(-c3cccnc3)nc3c2c(C)nn3-c2ccccc2)c1,-1,-7,-9,-5,-4,24*
O=[N+]([O-])c1cccc(NC(=S)NCCc2ccccc2)c1,0,2,8,6,-3,33*
CN(C(=O)CSc1nnc(C2CC2)n1-c1ccccc1)C1CCS(=O)(=O)C1 (stereo not given),-8,.,-7,-3,.,0
COCCNC(=O)C1(C)CCCN(C(=O)c2ccccc2OC(F)(F)F)C1 (stereo not given),.,.,.,-2,.,.
COc1ccc(CN2C(=O)[C@@H]3Cc4c([nH]c5ccccc45)C(C)(C)N3C2=O)cc1,-4,-10,-5,4,0,12*
CC(C)(C)C(=O)/C=C/c1ccc(Oc2ccccc2)cc1,-4,.,.,5,.,10*
COC(=O)c1cc(NS(=O)(=O)c2ccc(N3CCCCCC3)c([N+](=O)[O-])c2)cc(C(=O)OC)c1,-6,11,-1,1,-10,9
COc1ccc(/C=C/c2nc(-c3ccccc3O)n[nH]2)cc1,1,-1,-3,-5,5,40*
O=C(COc1ncnc2c1cnn2-c1ccccc1)Nc1ccc(S(=O)(=O)N2CCCCC2)cc1,0,18,1,-4,0,18*
O=[N+]([O-])c1cc(C(F)(F)F)cc([N+](=O)[O-])c1NCCNC(=S)Nc1ccc(Cl)c(Cl)c1,6,0,-3,3,-1,26*
